An excerpt weighted towards active compounds, which were near 3.1% of everything screened.
Nrf2 activator – activators of Nrf2 (ARE) signaling; AID 624171; AREc32 ARE-luciferase reporter (MCF7-derived line), luminescence, 24 h; Potency, µM (highest dose often 46.1 µM), actives largely listed as activators; hit rate 0.31% among 410,000; note: nearly all actives have a fitted effect of over 65% in size
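Luminescent ARE reporter assay in AREc32_Fluc cells: overnight plating at 37 deg C, 24 hr compound incubation, Steady-Glo added, 30 min RT before reading.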
IL-2 act – activators of IL-2; activation, % (series mostly up to about 46 µM); AID 652025; IL-2 activation reporter assay, cell-based qHTS; stimulated with anti-CD3/CD4/CD28 beads; in transgenic mouse T cells; hit rate 0.065% among 360,000; in the data active = activation above about 50%; inconclusive = mostly about 30% to 49%
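Quantitative HTS in unstimulated transgenic mouse T cells, with memory T cells as non-tolerant control and PMA/ionomycin as tolerance-bypass control. Compound pretreatment lasted 60 minutes before 18 h bead stimulation; EGFP/DsRed fluorescence read.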
ELG1 DNA repair – ELG1-dependent DNA repair inhibition; HEK293T ELG1-luciferase reporter, luminescence, 16 h; DNA damage induced by 5-fluorouridine; Potency, µM (top dose mostly 46.1 µM), most hits filed as inhibitors; hit rate 2.3% among 330,000; AID 504467; note: nearly all actives have a fitted effect of over 55% in size
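Step one: seed 2,000 cells per well. Step two: pin-transfer compound or DMSO alongside 5-fluorouridine. Step three: incubate 16 hr, 37 °C, 5% CO2. Step four: add ONE-Glo, wait 30 min, read luminescence.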
BRCA1 expr up – activators of BRCA1 expression; Potency, µM (titrated, usually from 46.1 µM), hits mostly activators; hit rate 1.1% among 380,000; MCF7-BRCA1-FFLuc reporter, luminescence, 48 h; response scale: scaled: vehicle 0%, 10 µM genistein 100%; AID 624202; note: nearly all actives have a fitted effect of over 80% in size
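First, MCF7-BRCA1-FFLuc cells (2000/well) attach for 2 h; next, compounds are pin-added and incubated 48 h at 37 °C; finally, luciferase reagent is added and luminescence read after 15 min.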
A number is an active result; i = inactive; ? = inconclusive; nt = no result given; [ ] = dose if it differs, or a comment. Unless noted, calls come from the whole dose curve; as a rule, active = well fitted curve in the direction sought with a large enough effect; inconclusive = small, poorly fitted or top-dose-only effect, or another doubt; inactive = no such curve, though single readings can be large; an effect the other way counts as inactive or inconclusive.

SMILES | Nrf2 activator | IL-2 act | ELG1 DNA repair | BRCA1 expr up
O=S(=O)(Nc1cccc2ncccc12)c1cccs1 | ? | i | 4.1µM | i
Cc1cc(NC(=O)CCSc2nc(-c3ccco3)cc(C(F)(F)F)n2)n(-c2ccccc2)n1 | i | i | 26µM | i
O=C(NC1CCCCC1)C(c1cccnc1)N(C(=O)CCl)c1ccccc1Cl (configuration not stated) | ? | i | ? | i
Clc1ccc(-c2nnc(-c3ccco3)o2)cc1 | ? | i | ? | 5.6µM
O=C(NCC1CC1)NC(=O)c1ccccc1F | i | i | nt | 13µM
Cc1ccc2oc3c(c(=O)c2c1)C(c1ccc(O)cc1)N(c1nc(C)c(C)s1)C3=O (configuration not stated) | i | nt | nt | nt
CCC(=O)NC(c1ccc(OC)c(OC)c1)c1cc(Cl)c2cccnc2c1O (configuration not stated) | i | i | ? | i
CCOc1cc(C=O)cc(N=Nc2cccc([N+](=O)[O-])c2)c1O | 10µM | i | i | i
COc1ccc(-c2csc(NC(=O)CSc3nc(SC)ns3)n2)cc1 | i | i | ? | i
COc1ccccc1C(=O)OCC(=O)Nc1ccc(N2CCCCC2)cc1 | nt | nt | nt | i
COc1ccc(C(CC(=O)c2ccc(O)cc2)S(=O)(=O)c2ccc(C)cc2)cc1 (configuration not stated) | 13µM | i | ? | ?
CCCN1C(=O)c2cc(C(=O)Nc3cccc(C(C)=O)c3)ccc2C1Nc1cccc(C(C)=O)c1 (configuration not stated) | i | i | 16µM | i
O=S(=O)(c1ccc2c(c1)OCO2)N1CCN(c2nc(-c3cccs3)nc3ccccc23)CC1 | nt | nt | nt | i
O=C(NCc1ccc2c(c1)CCO2)Nc1ccccc1 | i | i | ? | 1.78µM
O=C(c1ccc(Cl)c(S(=O)(=O)N2CCOCC2)c1)N1CCN(Cc2ccccc2)CC1 | i | i | i | i
O=C(NCCN1CCOCC1)c1ccccc1N1C(=O)[C@@H]2Cc3c([nH]c4ccccc34)C(c3ccc(F)cc3)N2C1=O (some centres not stated) | i | i | 5.17µM | i
CCOc1ccc(C(C)NC(=S)NC2CCCCC2)cc1OCC (configuration not stated) | i | i | 23µM | i
O=C(Nc1nnc([C@@H]2C[C@H](O)[C@@H](CO)O2)s1)c1cccc2ccccc12 | i | i | nt | 8.9µM
COc1cc([N+](=O)[O-])ccc1NC(=O)N1CCC2(CC1)Nc1ccccc1-n1cccc12 | i | nt | nt | nt
N#C/C(=C\c1ccccc1)C(=O)NCCN1CCOCC1 | i | i | i | i
CCC(=O)n1nc(NCc2ccc(OC)c(OC)c2)nc1NCc1ccc(OC)c(OC)c1 | i | i | 10.3µM | i
Fc1ccc2c(c1)-c1c(cnc3cc(-c4ccc(Cl)cc4)nn13)CO2 | i | nt | nt | i
CCC(=O)Nc1ccc(S(=O)(=O)N2CCC(c3nc4ccccc4[nH]3)CC2)cc1 | i | i | 18µM | i
CN1CCN(Cc2nc3ccccc3c(=O)n2Cc2nc(-c3cccc([N+](=O)[O-])c3)cs2)CC1 | i | i | ? | i
O=C(Nc1ncc2c(n1)-c1ccccc1CC2)c1ccccc1 | 7.9µM | i | i | i
SMILES | Nrf2 activator | IL-2 act | ELG1 DNA repair | BRCA1 expr up
COc1ccccc1CNc1ccc(-c2nc(C)no2)cc1[N+](=O)[O-] | i | nt | nt | i
CCc1cc(/C=C/c2ccnc3ccccc23)ccc1N(C)C | nt | nt | nt | i
CCOc1cc(C(N)=O)cc(Br)c1OC | i | i | 5.2µM | i
O=C1C=C(Nc2ccccc2O)c2ccccc2C1=O | i | i | ? | i
CCOc1ccc2nc(SCc3ccccc3C#N)sc2c1 | i | i | ? | 7.9µM
CCCCN(CC)c1nc(-c2ccncc2)nc2ccccc12 | i | i | 23.1µM | i
CCOc1cc(-c2noc(-c3cccnc3)n2)ccc1OC | i | i | i | i
COc1ccc(S(=O)(=O)N(C)C[C@@H]2OCCCC[C@H](C)Oc3ccc(NC(=O)Nc4ccc(C(F)(F)F)cc4)cc3C(=O)N([C@H](C)CO)C[C@H]2C)cc1 | i | i | nt | i
N/C(=N\OC(=O)CSc1ccccc1)c1cccc([N+](=O)[O-])c1 | i | i | ? | 13µM
CCn1cc(C(=O)NCCc2ccc(Cl)cc2)c(=O)c2cc(S(=O)(=O)N(C)C)ccc21 | i | i | i | i
COc1ccc(-c2nc(-c3cccs3)c(-c3cccs3)[nH]2)cc1OC | i | i | 20.6µM | i
COc1cccc(NC(=O)CN(C)C(=O)c2cc(-c3ccc(C)o3)nc3ccccc23)c1 | i | i | 6.5µM | i
COc1ccc2c(c1)CC/C(=C/c1ccccn1)C2=O | ? | i | ? | 12.6µM
CN(C)c1ccc(CC(=O)N2CCCCC2c2cc(C(=O)Nc3ccccc3)no2)cc1 (configuration not stated) | i | i | nt | i
Cc1cnc(C(=O)OCC(=O)Nc2ccc(OCc3ccccc3)cc2)cn1 | i | i | ? | 10µM
C/C=C/c1ccc(OCC(=O)OCc2csc(Nc3ccc(C)cc3)n2)c(OC)c1 | i | i | ? | 11µM
Cc1ccc(C)c(NC(=O)c2nnn(Cc3ccc(F)cc3Cl)c2N)c1 | i | nt | nt | nt
CCCCCc1ccc(OCCCC[n+]2ccccc2)c(CCCCC)c1 | i | i | 13µM | i
